{"source": "PubChem BioAssay (EPA / NIEHS)", "note": "Active and inactive are the calls of the source. Rule for the calls: active = hit-call score of the fitted dose curve at least 0.9, where 1 is the maximum; inconclusive = response in the unintended direction; inactive = score below 0.9.", "data": [{"test": "CPHEA_Stoker_NIS_Cytotoxicity: Cytotoxicity Assessment for CPHEA's Radioactive Iodide Uptake (RAIU) Assay for Sodium/Iodide Symporter (NIS) Inhibition, Stoker and Laws Labs (AID 2283897);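 for AC50: active means loss of ATP signal versus DMSO meaning cytotoxicity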", "method": "CPHEA_Stoker_NIS is a cell-based, single-readout assay that uses hNIS-HEK293T-EPA, a novel human kidney cell line expressing human NIS, with measurements taken at 2 hours after chemical dosing in a 96-well plate. This radioactive iodide uptake (RAIU) assay is used to identify inhibitors of NIS-mediated iodide uptake. A parallel cytoxicity assay (Cell Titer Glo, Promega) was also run in the same cell line.CPHEA_Stoker_NIS_Cytotoxicity is one of 2 assay components measured from the CPHEA_Stoker_NIS assay. It is designed to make measurements of atp content, a form of viability reporter, as detected with bioluminescence signals by Luciferase-coupled ATP quantitation technology.Data from the assay component CPHEA_Stoker_NIS_Cytotoxicity was analyzed at the endpoint, CPHEA_Stoker_NIS_Cytotoxicity, in the positive analysis fitting direction relative to DMSO as the negative control and baseline of activity. Using a type of viability reporter, measures of ATP content for loss-of-signal activity can be used to understand the viability. To generalize the intended target to other relatable targets, this assay endpoint is annotated to the cell cycle intended target family, where the subfamily is cytotoxicity.\nhNIS-HEK293T-EPA cells were seeded with a MultiFlo FX dispenser (BioTek, Winooski, VT) into ScintiPlate-96 microplates (Perkin Elmer, Waltham, MA) at a density of 4.0x10^4 cells per well in 200uL growth media and incubated for 40 hours before experimentation. On day of the assay, carrier-free 125I (Perkin-Elmer, Waltham, MA; specific activity: 17.4Ci/mg) was diluted with Hanks' balanced salt solution (Sigma, St. Louis, MO) supplemented with 10mM HEPES (uptake buffer; pH 7.4) at 5uCi/mL (288pg 125I/mL uptake buffer; 2.30nM). The assay was initiated by washing cells twice with 200uL uptake buffer using a 96-well Tecan HydroSpeed plate washer (Tecan, Mannedorf, Switzerland). Uptake buffer (59.7uL) was then added back to each well. Chemical samples (350nL at 200X) were administered using the HDR tool as previously described to achieve a 1X chemical/0.5% final DMSO concentration with subsequent addition of 10uL of 125I dilution (final [125I]: 329pM; 2.88pg/well) for a final reaction volume of 70uL/well. Cells were incubated at room temperature for 2 hours and then washed twice with 200uL ice cold uptake buffer. All uptake buffer was aspirated from wells, plates were sealed, and read on a MicroBeta2 plate reader (Perkin Elmer, Waltham, MA) using a detection protocol to measure CPM corresponding to intracellular 125I concentration. Each chemical concentration (0.001, 0.01, 0.1, 1.0, 10, and 100uM) was assayed in triplicate with three independent biological replicate plates (3 sequential cell passages). Additionally, a concentration response of NaClO4 (0.001, 0.01, 0.1, 1.0, 10, and 100uM) served as a positive control inhibition curve on each RAIU assay plate. DMSO control wells were assayed on each plate as a measure of maximum iodide uptake for normalization and determination of intra- and inter-assay variation. (Toxicol In Vitro, 2017, 40:66-78).", "values": [{"smiles": "O=C(Nc1ccccc1-c1ccc(Cl)cc1)c1cccnc1Cl", "outcome": "inactive"}, {"smiles": "CCNP(=S)(OC)O/C(C)=C/C(=O)OC(C)C", "note": "(configuration not stated)", "outcome": "inactive"}, {"smiles": "CO/N=C(/C1=NOCCO1)c1ccccc1Oc1ncnc(Oc2ccccc2Cl)c1F", "AC50": "10.9 µM (active)"}, {"smiles": "Cc1ccc(N=CN(C)C=Nc2ccc(C)cc2C)c(C)c1", "outcome": "inactive"}, {"smiles": "CCCCC(O)(Cn1cncn1)c1ccc(Cl)cc1Cl", "note": "(configuration not stated)", "outcome": "inactive"}, {"smiles": "CCOc1nc(F)cc2nc(S(=O)(=O)Nc3c(Cl)cccc3Cl)nn12", "outcome": "inactive"}, {"smiles": "CCOC(=O)C(C)OC(=O)c1cc(Oc2ccc(C(F)(F)F)cc2Cl)ccc1[N+](=O)[O-]", "note": "(configuration not stated)", "outcome": "inactive"}, {"smiles": "CCOc1cc(C(C)(C)C)ccc1C1COC(c2c(F)cccc2F)=N1", "note": "(configuration not stated)", "outcome": "inactive"}, {"smiles": "CC(C)=CC1C(C(=O)OCc2coc(Cc3ccccc3)c2)C1(C)C", "note": "(configuration not stated)", "outcome": "inactive"}, {"smiles": "CCOP(=S)(OCC)Oc1nc(Cl)n(C(C)C)n1", "outcome": "inactive"}, {"smiles": "C=C(C)CN(CC)c1c([N+](=O)[O-])cc(C(F)(F)F)cc1[N+](=O)[O-]", "AC50": "9.92 µM (active)"}, {"smiles": "N#Cc1c[nH]cc1-c1cccc2c1OC(F)(F)O2", "outcome": "inactive"}, {"smiles": "C=CCOC(=O)C(C)(C)OC(=O)c1cc(-n2c(=O)cc(C(F)(F)F)n(C)c2=O)ccc1Cl", "outcome": "inactive"}, {"smiles": "Nc1c(Cl)c(Cl)nc(C(=O)O)c1Cl", "outcome": "inactive"}, {"smiles": "O=C1C2CC=CCC2C(=O)N1SC(Cl)(Cl)Cl", "note": "(configuration not stated)", "outcome": "inactive"}, {"smiles": "COc1ccc(-c2ccccc2)cc1NNC(=O)OC(C)C", "outcome": "inactive"}, {"smiles": "OC(c1ccc(Cl)cc1)(c1ccc(Cl)cc1)C(Cl)(Cl)Cl", "AC50": "50 µM (active)"}, {"smiles": "CCOP(=O)(OCC)Oc1nc(Cl)c(Cl)cc1Cl", "outcome": "inactive"}, {"smiles": "COP(=S)(OC)Oc1ccc([N+](=O)[O-])c(C)c1", "outcome": "inactive"}, {"smiles": "COC(=O)c1c(C(F)F)nc(C(F)(F)F)c(C2=NCCS2)c1CC(C)C", "outcome": "inactive"}, {"smiles": "CCCCC(C#N)(Cn1cncn1)c1ccc(Cl)cc1", "note": "(configuration not stated)", "outcome": "inactive"}, {"smiles": "CSC(=O)c1c(C(F)F)nc(C(F)(F)F)c(C(=O)SC)c1CC(C)C", "outcome": "inactive"}, {"smiles": "CCCCOCN(C(=O)CCl)c1c(CC)cccc1CC", "outcome": "inactive"}, {"smiles": "CCN(CC)c1nc(C)cc(OP(=S)(OC)OC)n1", "outcome": "inactive"}, {"smiles": "COP(=S)(OC)SCn1nnc2ccccc2c1=O", "outcome": "inactive"}, {"smiles": "CC1(C)CON(Cc2ccccc2Cl)C1=O", "outcome": "inactive"}, {"smiles": "CCN(CC)C(=O)C(C)Oc1cccc2ccccc12", "note": "(configuration not stated)", "outcome": "inactive"}, {"smiles": "CC1(C)C(C(=O)OC(C#N)c2cccc(Oc3ccccc3)c2)C1(C)C", "note": "(configuration not stated)", "outcome": "inactive"}, {"smiles": "Clc1cccc(C(Cl)(Cl)Cl)n1", "outcome": "inactive"}, {"smiles": "CC1(C)C(C=C(Cl)Cl)C1C(=O)OC(C#N)c1cccc(Oc2ccccc2)c1", "note": "(configuration not stated)", "outcome": "inactive"}, {"smiles": "CC(C)N1C(=O)N(c2ccccc2)CSC1=NC(C)(C)C", "AC50": "40.8 µM (active)"}, {"smiles": "CC(C)Oc1cccc(NC(=O)c2ccccc2C(F)(F)F)c1", "outcome": "inactive"}]}]}
